The campaign covered roughly 330,000 compounds. About 4,200 (1.3%) were called active. Another 6% or so got no clear call; they are omitted. Calls come from the whole dose curve; as a rule, active = well fitted activation curve with a large enough effect; inconclusive = small, poorly fitted or top-dose-only effect; inactive = no such curve, though single readings can be large or run the other way. The list comes from a sample in which actives are over-represented; it also holds similar structures and randomly drawn compounds. Entries that show only a call come without a potency.
experiment: qHTS screen for small molecules that induce genotoxicity in human embryonic kidney (HEK293T) cells expressing luciferase-tagged ELG1; conditions: HEK293T ELG1-luciferase reporter, luminescence, 16 h; series mostly up to 46 µM; note: nearly all actives have a fitted effect of over 60% in size
Method in brief: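 Step 1: seed 2,000 HEK293T ELG1-luciferase cells per well. Step 2: add compound or DMSO, incubate 16 hr at 37 °C. Step 3: ONE-Glo, 30 min at room temperature, read luminescence.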
Potency is the fitted concentration of half-maximal effect.

| SMILES | Potency |
| --- | --- |
| CCCCOC(=O)Nc1nnc(CC(=O)NCc2ccccc2)s1 | inactive |
| COc1cccc(C(=O)Nc2nc3ccc(S(C)(=O)=O)cc3s2)c1 | inactive |
| Cc1ccc(C(=O)NCCNC(=O)c2cnccn2)cc1 | inactive |
| Cc1ccccc1Nc1nc(N)nc(CN2CCN(c3ccccn3)CC2)n1 | inactive |
| CCCCCCSc1ccc([C@@H]2[C@H]3C(=O)N(CC)C(=O)[C@H]3[C@]3(C(=O)OC)CCCCN23)cc1 | inactive |
| CC(C)c1nc2cc(C(=O)NC(C)c3cnn(C)c3)ccc2o1 (stereo not given) | inactive |
| CCN(C[C@H]1N[C@@](Cc2ccccc2)(C(=O)OC)[C@H]2C(=O)N(Cc3ccccc3)C(=O)[C@@H]12)C(=O)c1ccc(C)cc1 | inactive |
| CN(C)C(=O)CCc1ccc2c3c([nH]c2c1)[C@]1(C)[C@@H](C(=O)N2CCCCC2)C[C@H](CC(=O)NCCC2=CCCCC2)C(=O)N1CC3 | inactive |
| Cc1cc(CO)nn1-c1ccc([N+](=O)[O-])cc1 | inactive |
| COc1cc(/C=N\Nc2nc(-c3cccs3)c(NC(C)=O)s2)ccc1O | inactive |
| NC(=O)COC(=O)/C=C/c1ccc2ccccc2n1 | inactive |
| Cc1ccc2cc(/C=N/NC(=O)[C@@H]3CCCN3)c(Cl)nc2c1 | inactive |
| Cc1ccnc(NC(=O)CCNS(=O)(=O)c2ccc(C)c(C)c2)c1 | 1.64 µM (active) |
| O=C1c2cccc3c([N+](=O)[O-])ccc(c23)C(=O)N1CC1CCCO1 (stereo not given) | 20.6 µM (active) |
| Cc1nc(NC(=O)c2ccc3c(c2)OCCO3)ccc1Br | inactive |
| O=C1CCC/C=C/C[C@@H](CC(=O)N(CCO)Cc2ccccc2)C(=O)NC[C@H](c2ccccc2)O1 | inactive |
| Cc1ccc(OCCCC(=O)N2CCOCC2)c(C)c1 | 20.6 µM (active) |
| COc1cc(OC)cc(C(=O)N[C@H](C(=O)NNC(=O)c2ccc(Br)cc2)C(C)C)c1 | inactive |
| CC(C)Sc1ncnc2c1cnn2-c1ccccc1 | 8.2 µM (active) |
| CCCCCOC(=O)NCCOC(=O)Nc1ccc(C(=O)OCC)cc1 | inactive |
| CCC1C/C(=C/c2cccs2)C(=O)/C(=C/c2cccs2)C1 (stereo not given) | inactive |
| COc1ccc(N=C(C)c2sc3ccccc3c2O)cc1 | 2.31 µM (active) |
| CCNC(=S)N1CCN(S(=O)(=O)c2ccc(Cl)s2)CC1 | inactive |
| O=C(Cn1cnc2c(OCc3ccccc3)ncnc21)NCc1nc2ccccc2[nH]1 | inactive |
| C[C@H](CO)N1C[C@H](C)[C@H](CN(C)CC2CC2)Oc2ccc(NC(=O)CCN3CCOCC3)cc2C1=O | inactive |

| SMILES | Potency |
| --- | --- |
| CC1(C)C[C@H]2C3=CCC4[C@@]5(C)CC[C@H](O)[C@](C)(CO)C5CC[C@@]4(C)[C@]3(C)C[C@@H](O)[C@@]2(CO)[C@@H](O)[C@@H]1O (stereo not given in full) | inactive |
| Cc1nc2cc(NCc3cccs3)ccc2n1C | inactive |
| Cc1ccc(O)c(NC(=O)c2cc(-c3ccco3)on2)c1 | 20.6 µM (active) |
| N=c1oc2ccccc2cc1C(=O)NCc1ccccc1 | inactive |
| c1ccc2c(CCN3CCNC[C@H]3Cc3cccc4ccccc34)cccc2c1 | inactive |
| COc1ccccc1N(CCOc1ccccc1)S(=O)(=O)c1ccccc1 | inactive |
| CCN(CC)c1ccc(/C=N/NC(=O)CNC(=O)c2cccs2)cc1 | inactive |
| O=C(Nc1ccccc1)c1ccc2c(c1)OCCCO2 | 0.517 µM (active) |
| CC(=O)C(CC(=O)N1CCCC1)C(=O)Nc1ccc(Cl)cc1 (stereo not given) | inactive |
| COC(=O)[C@]1(Cc2ccccc2)N[C@H](CN(C)S(=O)(=O)c2ccc(OC(F)(F)F)cc2)[C@@H]2C(=O)N(C)C(=O)[C@@H]21 | inactive |
| CS(=O)(=O)N1CCN(c2cccc(Cl)n2)CC1 | inactive |
| Cc1ccc(-c2cc(C(=O)N3CCc4ccccc4C3)no2)cc1 | inactive |
| COC(=O)c1ccc(/C=C/c2c(-c3ccc(OC)cc3)sc3ccccc23)cc1 | inactive |
| Cn1c(=O)n(C)c2cc(S(=O)(=O)Nc3ccc(F)cc3)ccc21 | inactive |
| COc1ccc(-n2ncc3c(SCC(=O)NNC(C)=O)ncnc32)cc1 | inactive |
| Cc1ccc2nc(N3CCN(C(=O)c4ccco4)CC3)sc2c1 | inactive |
| N#Cc1nc(-c2cccc3ccccc23)oc1N | inactive |
| Cc1cc(Cl)c(S(=O)(=O)NCC2CCCO2)cc1OCC(N)=O (stereo not given) | inactive |
| Cc1ccc(Cc2nc(-c3cccc(C)c3)no2)cc1 | 16.4 µM (active) |
| O=C(NOCc1ccccc1)c1cccc([N+](=O)[O-])c1 | inactive |
| CCN(C(=O)COC(=O)CCC(=O)c1cccs1)C1CCCCC1 | inactive |
| O=C1CN(C(=O)COC(=O)/C=C/c2ccc(F)cc2)c2ccccc2N1 | inactive |
| CC(=O)Nc1cccc(-c2cnc3ccccc3n2)c1 | 10.3 µM (active) |
| CCOC(=O)N1CCN(C(=O)COc2ccc3oc4c(c3c2)CCCC4)CC1 | inactive |
| CC(C)Cc1cc(C(=O)Nc2cc(Br)ccc2O)no1 | 8.2 µM (active) |

Reference: PubChem BioAssay AID504466 (National Center for Advancing Translational Sciences (NCATS), 2011)
